From PubChem BioAssay
Mtb UGM inh: M. tuberculosis UGM enzyme inhibitors, primary screen, biochemical, fluorescence polarization, single point. UDP-galactopyranose mutase (Mycobacterium tuberculosis (strain ATCC 25618 / H37Rv)), …. purified UGM, fluorescence polarization probe displacement. inhibition, % at 10 µM. 320,000 tested, 0.06% active. AID 504406, 2011; in the data active = inhibition above about 10%, passing the limit was not always enough; inconclusive = no clear call, values can overlap the other calls
Target sequence (P9WIQ1 whole entry, looked up): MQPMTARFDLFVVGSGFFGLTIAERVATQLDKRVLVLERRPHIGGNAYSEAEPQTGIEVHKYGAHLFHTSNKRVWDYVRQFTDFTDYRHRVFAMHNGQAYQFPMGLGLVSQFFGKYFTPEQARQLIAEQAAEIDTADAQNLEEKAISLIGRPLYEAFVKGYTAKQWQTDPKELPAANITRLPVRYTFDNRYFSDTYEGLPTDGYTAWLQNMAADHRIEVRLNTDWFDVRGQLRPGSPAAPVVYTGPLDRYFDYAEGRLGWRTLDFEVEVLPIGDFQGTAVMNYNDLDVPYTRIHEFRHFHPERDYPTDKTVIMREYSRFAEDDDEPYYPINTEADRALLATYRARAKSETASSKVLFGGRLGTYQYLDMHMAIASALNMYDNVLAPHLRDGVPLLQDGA
FadD28 binding: inhibitors of FadD28 bisubstrate probe binding, primary screen, biochemical, fluorescence polarization, single point. 360,000 tested, 0.22% active. Mycobacterium tuberculosis FadD28 fatty-acid-AMP ligase. inhibition, % at 12.5 µM; in the data active = inhibition above about 8.5%, passing the limit was not always enough; inconclusive = no clear call, values can overlap the other calls
RecA intein inh: Mtb RecA intein splicing inhibitors, primary screen, biochemical, fluorescence, HTS. AID 2221, 2009. inhibition, % (concentration not given with the values). 290,000 tested, 0.75% active. Protein RecA (Mycobacterium tuberculosis (strain ATCC 25618 / H37Rv)), P9WHJ3. cell-free RecA intein splicing; in the data active = inhibition above about 30%; inconclusive = no clear call, values can overlap the other calls
BioA inh: M. tuberculosis BioA enzyme inhibitors, primary screen, biochemical, plate reader, single point, HTS; purified M. tuberculosis BioA enzyme; inhibition, % at 9.99 µM; 360,000 tested, 0.096% active; in the data active = inhibition above about 40%; inconclusive = no clear call, values can overlap the other calls
Rv3671c inh: Rv3671c serine protease inhibitors, primary screen, biochemical, fluorescence polarization, M. tuberculosis H37Rv; AID 2606, 2010; inhibition, % at 5.96 µM; P9WHR9; 320,000 tested, 0.048% active; in the data active = inhibition above about 38%;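 note: extracellular domain of Rv3671c used as enzyme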
Target sequence (P9WHR9 whole entry, looked up, the tested form may be a part): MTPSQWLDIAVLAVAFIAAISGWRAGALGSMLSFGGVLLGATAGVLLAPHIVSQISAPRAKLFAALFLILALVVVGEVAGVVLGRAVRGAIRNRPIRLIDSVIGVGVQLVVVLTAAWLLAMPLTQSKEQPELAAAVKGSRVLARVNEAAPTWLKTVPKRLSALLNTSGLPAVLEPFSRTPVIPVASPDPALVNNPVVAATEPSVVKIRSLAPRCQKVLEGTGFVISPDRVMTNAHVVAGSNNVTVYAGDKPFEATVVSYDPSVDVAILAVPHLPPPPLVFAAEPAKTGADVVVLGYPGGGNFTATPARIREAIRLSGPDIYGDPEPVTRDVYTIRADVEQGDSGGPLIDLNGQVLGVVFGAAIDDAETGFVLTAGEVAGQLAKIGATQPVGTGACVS
Yp Topo-I inh: Yersinia pestis topoisomerase I inhibitors, primary screen, biochemical, cleavage product accumulation, plate reader, single point; activity, % at 10 µM; Y. pestis Topo-I cleavage product accumulation; DNA topoisomerase I (Yersinia pestis CO92); 360,000 tested, 0.064% active; in the data active = activity above about 50%, passing the limit was not always enough; inconclusive = no clear call, values can overlap the other calls
Large screens that a line does not name were inactive; ! = not active in a repeat. Only some compounds are listed: those with a hit (about 0.82% of all), similar ones and a draw of the others.

O=S(=O)(N[C@H]1CC[C@H](CCn2cc(-c3cccc(F)c3)nn2)O[C@@H]1CO)c1ccc(F)cc1	none (no result: Mtb UGM inh, FadD28 binding, RecA intein inh, Rv3671c inh, Yp Topo-I inh)
COc1ccc(C(=O)NCCc2c[nH]c3ccccc23)cc1S(=O)(=O)N1CCOCC1	FadD28 binding 8.4
Cc1ccc2c(c1)c1nnc(SCC(=O)Nc3ccc(N(C)C)cc3)nc1n2CC(=O)O	RecA intein inh 39
COc1ccc(N(C(=O)COc2cccc(C)c2)S(=O)(=O)c2ccc(C)cc2)cc1	RecA intein inh 52.4 (no result: BioA inh)
CCCc1[nH]nc2c1C(/C(C)=C/c1ccccc1)C(C#N)=C(N)O2 (centres undefined)	none
COCC(=O)c1[nH]c2ccccc2c1C	none
CC(C)NC(=O)N(C)C[C@@H]1Oc2cc(C#CC3CC3)ccc2S(=O)(=O)N([C@@H](C)CO)C[C@@H]1C	none (no result: Mtb UGM inh, FadD28 binding, RecA intein inh, Rv3671c inh, Yp Topo-I inh)
O=C(O)c1cc(N/N=C/C(Cl)=C/c2ccccc2)ccc1Cl	FadD28 binding 19
Cc1nn(-c2ccccc2)c2c1C1(C(=O)N(C)c3ccccc31)C(C#N)=C(N)O2 (centres undefined)	none (no result: BioA inh)
Cc1ccc(-c2[nH]nc3c2C(c2ccccc2OC(=O)N2CCOCC2)C(C#N)=C(N)O3)cc1 (centres undefined)	none (no result: FadD28 binding, RecA intein inh, BioA inh, Yp Topo-I inh)
O=C(COC(=O)/C=C/c1cccs1)Nc1ccc(F)cc1	none (no result: RecA intein inh)
O=C(O)c1[nH]c2ccccc2c1C(c1cc(Cl)cc([N+](=O)[O-])c1O)c1c(C(=O)O)[nH]c2ccccc12	FadD28 binding 56.2
NS(=O)(=O)c1cccc(NS(=O)(=O)c2ccc(/C=C/C(=O)OCC(=O)c3ccccc3)cc2)c1	FadD28 binding 10.4
CN(C)CCCNC(=O)C[C@H]1CC[C@@H]2[C@H](COC[C@@H](O)CN2C(=O)c2ccncc2)O1	none (no result: Mtb UGM inh, FadD28 binding, RecA intein inh, Rv3671c inh, Yp Topo-I inh)
CC(C)(C)c1ccc(C2C(C#N)=C(N)Oc3n[nH]c(-c4cccnc4)c32)cc1 (centres undefined)	none
CCOC(=O)C1Nc2ccc(C(=O)O)cc2C2C=CCC12 (centres undefined)	FadD28 binding 20.5 (no result: RecA intein inh)
CCC(=O)Nc1ccc2c(c1)C(=O)N(C)C[C@@H](OC)[C@H](C)CN(C(=O)c1cccnc1)[C@@H](C)CO2	none (no result: Mtb UGM inh, FadD28 binding, RecA intein inh, Rv3671c inh, Yp Topo-I inh)
CC1=C(C#N)c2nc(N)c(C#N)c(C)c2/C1=C\c1ccc(C)cc1	RecA intein inh 33.2 (no result: FadD28 binding, BioA inh, Yp Topo-I inh)
COc1cc(N2CCCC2)c(OC)cc1/C=C(/C#N)c1ccc(F)cc1	none
CCNC(=O)C[C@@H]1C=C[C@H](NC(=O)C2CC2)[C@H](CO)O1	none (no result: Mtb UGM inh, FadD28 binding, RecA intein inh, Rv3671c inh, Yp Topo-I inh)
O=C(O)c1cccc(NN=C2c3ccccc3-c3ccccc32)c1	FadD28 binding 13 (no result: Mtb UGM inh, BioA inh, Rv3671c inh)
Cc1noc(C)c1NC(=O)Nc1ccc2c(c1)C(=O)N([C@@H](C)CO)C[C@H](C)[C@H](CN(C)Cc1ccccc1)O2	none (no result: Mtb UGM inh, FadD28 binding, RecA intein inh, Rv3671c inh, Yp Topo-I inh)
Nc1ccc(N(CCO)CCO)cc1	RecA intein inh 63.1 (no result: BioA inh)
CC(C)c1ccc(N2C(=O)C(Cl)=C(N3CCOCC3)C2=O)cc1	none (no result: BioA inh)
O=C(O)c1[nH]c2ccccc2c1C(c1ccccc1)c1c(C(=O)O)[nH]c2ccccc12	FadD28 binding 22.1
CC(C)C1Nc2ccc(C(=O)O)cc2C2C=CCC21 (centres undefined)	FadD28 binding 9.3 (no result: BioA inh)
CC(CCC(=O)NN)C1CCC2C3CCC4CC(O)CCC4(C)C3CCC12C (centres undefined)	none (no result: Mtb UGM inh, RecA intein inh, BioA inh, Rv3671c inh)
Fc1ccc(Oc2nc(-c3ccccc3)nnc2C(F)(F)F)cc1	RecA intein inh 62
CCOC(=O)N1CCN(S(=O)(=O)c2ccc(C(=O)NNc3nc4cc(C)cc(C)c4s3)cc2)CC1	none
Cc1ccccc1S(=O)(=O)N[C@@H]1CC[C@@H](CCn2cc(Cc3ccccc3)nn2)O[C@@H]1CO	none (no result: Mtb UGM inh, FadD28 binding, RecA intein inh, Rv3671c inh, Yp Topo-I inh)
Cc1ccc(CSCCNC(=O)c2ccc(C)cc2)cc1	none (no result: RecA intein inh, BioA inh)
COCc1[nH]nc2c1C(c1cccc(OC)c1)C(C#N)=C(N)O2 (centres undefined)	RecA intein inh 57
CCc1c(O)nc(SCC(=O)Nc2ccc(OC)cc2)n(C2CCCCC2)c1=O	none
CCCC(=O)Nc1ccc2c(c1)C(=O)N(C)[C@@H]1CC[C@H](CC(=O)NCc3ccccc3F)O[C@H]1CO2	none (no result: Mtb UGM inh, FadD28 binding, RecA intein inh, Rv3671c inh, Yp Topo-I inh)
O=C(C[C@H]1C/C=C\CC[C@H](Cc2ccc(F)cc2)C(=O)O[C@@H](c2ccccc2)CNC1=O)N[C@H](CO)Cc1ccccc1	none (no result: RecA intein inh)
C[C@H]1CCCCO[C@H](CN(C)C)[C@@H](C)CN([C@@H](C)CO)C(=O)c2cc(NS(=O)(=O)c3ccc(F)cc3)ccc2O1	none (no result: Mtb UGM inh, FadD28 binding, RecA intein inh, Rv3671c inh, Yp Topo-I inh)
COc1ccc(OC(=O)COc2cccc(C)c2)cc1	none
Cc1ccc(Cn2ncc(Cl)c(Cl)c2=O)cc1	RecA intein inh 38.1
COCC(=O)N[C@@H]1CC[C@H](CC(=O)NCc2ccc(Cl)cc2)O[C@H]1CO	none (no result: Mtb UGM inh, FadD28 binding, RecA intein inh, Rv3671c inh, Yp Topo-I inh)
CCOC(=O)N1CCN(S(=O)(=O)c2ccc(C(=O)NNc3nc4c(C)cccc4s3)cc2)CC1	FadD28 binding 17.1
Cc1ccccc1CN(C)C[C@H]1OCc2cnnn2CCCC(=O)N([C@H](C)CO)C[C@@H]1C	none (no result: Mtb UGM inh, FadD28 binding, RecA intein inh, Rv3671c inh, Yp Topo-I inh)
CC(=O)N1CCc2c(sc(NC(=O)C3CC3)c2-c2nc3ccccc3s2)C1	RecA intein inh 30
CCCCCCNC(=O)C(C#N)c1nc2ccccc2nc1N1CCOCC1 (centres undefined)	Mtb UGM inh 14
CCc1ccc(Nc2nc(N)nc(CSc3nnnn3-c3ccccc3)n2)cc1	Yp Topo-I inh 53
COCCOC(=O)C1=C(C)NC2(O)c3ccccc3C(=O)C12O (centres undefined)	none (no result: BioA inh)
Cc1cnnn1-c1ccc(C(=O)CCl)cc1	RecA intein inh 52.5 (no result: BioA inh)
N#CC1=C(N)Oc2n[nH]c(-c3ccc(F)cc3)c2C1c1ccncc1 (centres undefined)	RecA intein inh 62
C[C@@H]1CN([C@@H](C)CO)C(=O)c2cc(NS(=O)(=O)c3cn(C)cn3)ccc2O[C@@H](C)CCCCO[C@@H]1CN(C)C(=O)c1ccncc1	none (no result: Mtb UGM inh, FadD28 binding, RecA intein inh, Rv3671c inh, Yp Topo-I inh)
COc1ccc(CN2CCC(C(=O)Nc3ccc(Oc4cccnc4)cc3)CC2)cc1	FadD28 binding 16
NNC(=O)c1cc(C23CC4CC(CC(C4)C2)C3)[nH]n1	none
CC(C)NC(=O)NCC[C@H]1CC[C@H](NC(=O)CN(C)C)[C@H](CO)O1	none (no result: Mtb UGM inh, FadD28 binding, RecA intein inh, Rv3671c inh, Yp Topo-I inh)
Cc1cc(C)cc(Cn2ncc(Cl)c(Cl)c2=O)c1	RecA intein inh 55.9 (no result: FadD28 binding, BioA inh, Yp Topo-I inh)
